Laboratory results published in PubChem BioAssay (EPA / NIEHS).
Inconclusive results are not listed. Some compounds were tested as several samples or in several runs, with calls that do not always agree. Calls of active or inactive are those of the source. Rule for the calls: active = hit-call score of the fitted dose curve at least 0.9, where 1 is the maximum; inconclusive = response in the unintended direction; inactive = score below 0.9.

The molecules below were run against Cellular tumor antigen p53 (Homo sapiens) (UniProt P04637) (assay: TOX21_p53_BLA_p3_ratio: Tox21 HCT-116 p53 Agonism Beta-lactamase Assay, Ratio, Phase 3 (AID 2283596)).
Cellular tumor antigen p53 (Homo sapiens), sequence (P04637 whole entry, looked up, the tested form may be a part): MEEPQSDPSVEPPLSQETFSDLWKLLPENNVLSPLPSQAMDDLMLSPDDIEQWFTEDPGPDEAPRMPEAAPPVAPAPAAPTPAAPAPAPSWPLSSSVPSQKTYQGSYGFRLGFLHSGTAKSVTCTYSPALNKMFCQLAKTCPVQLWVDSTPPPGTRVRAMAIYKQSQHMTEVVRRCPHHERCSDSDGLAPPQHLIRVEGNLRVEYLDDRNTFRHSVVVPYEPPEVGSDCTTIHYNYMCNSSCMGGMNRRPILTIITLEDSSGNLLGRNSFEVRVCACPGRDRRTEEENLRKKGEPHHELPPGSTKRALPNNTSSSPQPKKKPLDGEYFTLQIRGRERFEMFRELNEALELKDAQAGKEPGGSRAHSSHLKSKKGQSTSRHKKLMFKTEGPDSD
Description: TOX21_p53_BLA_p3 is a cell-based, single-readout assay that uses HCT116, a human intestinal cell line, […] in a 1536-well plate.TOX21_p53_BLA_p3_ratio is an assay readout measuring reporter gene via receptor activity and designed using inducible reporter (beta lactamase induction) detected with GAL4 b-lactamase reporter gene. The signal is derived from the ratio of cleaved (ch2) to uncleaved (ch1) reporter gene substrate used as the measure of target activity.Data from the assay component TOX21_p53_BLA_p3_ratio was analyzed into 1 assay endpoint. This assay endpoint, TOX21_p53_BLA_p3_ratio, was analyzed in the positive analysis fitting direction relative to DMSO as the negative control and baseline of activity. Using a type of inducible reporter, gain-of-signal activity can be used to understand changes in the reporter gene as they relate to the gene TP53. Furthermore, this assay endpoint can be referred to as a primary readout, because this assay has produced multiple assay endpoints where this ratio serves a reporter gene function to understand target activity. To generalize the intended target to other relatable targets, this assay endpoint is annotated to the DNA binding intended target family, where the subfamily is tumor suppressor.
Thawing Method: Place 14 mL of pre-warmed thaw medium into a 15 mL of conical tub. Remove the vial of cells to be thawed from liquid nitrogen and thaw rapidly by placing at 37C in a water bath with gentle agitation for 1-2 minutes. Decontaminate the vial by wiping with 70% ethanol before opening in a biological safety cabinet. Transfer the vial contents drop-wise into 14 mL of thaw medium in a sterile 15-mL conical tub. Centrifuge cells at 900 rpm for 4 minutes and resuspend in thaw medium. Transfer contents to the T75 tissue culture flask containing Thaw Medium and place flask in a humidified 37C/5% CO2 incubator. Switch to growth medium at first passage.Propagation Method: Aspirate medium, rinse once in DPBS, add 0.25% Trypsin/EDTA and swirl to coat the cell evenly. Add an equal volume of Growth Medium to inactivate Trypsin after 2-3 minutes incubation at 37C. Centrifuge cells at 900 rpm for 4 minutes and resuspend in growth medium. Cell should be passage or fed at least twice a week.Assay Protocol: Harvest cells from culture in growth medium and resuspend in assay medium. 2.2 Dispense 4000 cells/5 uL/well into 1536-well black/clear bottom plates using a Multidrop dispenser. After the cells were incubated at 37C for 5 hours, 23 nL of compounds dissolved in DMSO were transferred to the assay plate by a PinTool resulting in a 217-fold dilution. Incubate the plates for 16 hours at 37C, 5% CO2. Add 1 uL of 6X LiveBLAzer FRET B/G (CCF4-AM) Substrate Mixture to each well using a BioRAPTR dispenser and incubate the plates at room temperature for 2 hours. Measure fluorescence intensity at 460 and 530 nm emission and 405 nm excitation by an Envision detector. Data is expressed as the ratio of 460nm/530nm emissions. Add 4 uL of Cell-titer Glo to each well using BioRAPTR and incubate the plates at room temperature for 2 hours. Measure fluorescence intensity by a VewLux plate reader.

| Structure (SMILES) | outcome | AC50 |
| --- | --- | --- |
| N#CC1(N=NC2(C#N)CCCCC2)CCCCC1 | inactive | – |
| CC(C)(O)C(Cl)(Cl)Cl | inactive | – |
| CC(=O)O[C@H]1C[C@H](O[C@H]2[C@@H](O)C[C@H](O[C@H]3[C@@H](O)C[C@H](O[C@H]4CC[C@@]5(C)[C@H](CC[C@@H]6[C@@H]5C[C@@H](O)[C@]5(C)[C@@H](C7=CC(=O)OC7)CC[C@]65O)C4)O[C@@H]3C)O[C@@H]2C)O[C@H](C)[C@H]1O[C@@H]1O[C@H](CO)[C@@H](O)[C@H](O)[C@H]1O | inactive | – |
| O=[N+]([O-])O[C@H]1CO[C@H]2[C@@H]1OC[C@H]2O[N+](=O)[O-] | inactive | – |
| CC(=O)[O][Pb]([c]1ccccc1)([c]1ccccc1)[c]1ccccc1 | – | 38.7 µM (active) |
| O=C1Nc2ccc(Cl)cc2C(c2ccccc2)=NC1O (stereo not given) | inactive | – |
| CCC(C)Br (stereo not given) | inactive | – |
| O=C([O-])c1ccccn1.O=C([O-])c1ccccn1.O=C([O-])c1ccccn1.[Cr+3] | inactive | – |
| Clc1ccc(C(Cl)(Cl)Cl)c(Cl)c1 | inactive | – |
| O=C(Cl)c1ccccc1 | inactive | – |
| C=CCOC(C)=O | inactive | – |
| [O-][Br+2]([O-])O | inactive | – |
| [2H]C([2H])([2H])[C@H](N)Cc1ccccc1 | inactive | – |
| CCCC(C)(COC(N)=O)COC(=O)NC1CC1 (stereo not given) | inactive | – |
| CCCCCCCCCCCCCCCl | inactive | – |
| CCCCCCCCCCOC(=O)c1ccccc1C(=O)OCCCCCCCCCC | inactive | – |
| CCCCC#N | inactive | – |
| COc1ccc(CN2CCNCC2)c(OC)c1OC | inactive | – |
| Cc1nnc2n1-c1sc(CCc3ccc(CC(C)C)cc3)cc1C(c1ccccc1Cl)=NC2C (stereo not given) | – | 27.4 µM (active) |
| c1cc2c(c(NC3=NCCN3)c1)CCCC2 | inactive | – |

| Structure (SMILES) | outcome | AC50 |
| --- | --- | --- |
| CCBr | inactive | – |
| CCC(Cl)[N+](=O)[O-] (stereo not given) | inactive | – |
| CC(C)(C)NCC(O)c1ccccc1Cl (stereo not given) | inactive | – |
| CC(C)(C)C(=O)C(Cl)Cl | inactive | – |
| Nc1ccccc1 | inactive | – |
| CC(C)NCC(O)c1ccc(N)c(C#N)c1 (stereo not given) | inactive | – |
| Nc1ccncc1 | inactive | – |
| Nc1ccccc1Cl | inactive | – |
| CCc1cccc(C)c1N(C(=O)CCl)[C@@H](C)COC | inactive | – |
| CC(C)(C)C(=O)Cl | inactive | – |
| O=C(O)CC[N+](=O)[O-] | inactive | – |
| CC(C)C[C@H]1C(=O)N2CCC[C@H]2[C@]2(O)O[C@](NC(=O)[C@@H]3C[C@@H]4c5cccc6[nH]cc(c56)C[C@H]4N(C)C3)(C(C)C)C(=O)N12 | inactive | – |
| Nc1ccc([N+](=O)[O-])cc1N | inactive | – |
| CCCCN=C=O | inactive | – |
| OC(O)C(Cl)(Cl)Cl | inactive | – |
| CNC1(c2ccccc2Cl)CCCCC1=O (stereo not given) | inactive | – |
| O=C1C(Cl)=C(Cl)C(=O)C(Cl)=C1Cl | inactive | 4.93 µM (active) |
| CN(C)c1ccc(N(C)C)cc1 | inactive | – |
| Cc1nnc2n1-c1ccc(Cl)cc1C(c1ccccc1)=NC2 | inactive | – |
